Measurements published in PubChem BioAssay AID624296 (National Center for Advancing Translational Sciences (NCATS), 2012).
Among all 350,000 compounds or so, about 9,900 (2.8%) were called active. About 15% were inconclusive and are not listed. Calls follow the shape of the dose curve; as a rule, active = well fitted activation curve with a large enough effect; inconclusive = small, poorly fitted or top-dose-only effect; inactive = no such curve, though single readings can be large or run the other way. This excerpt belongs to a sample that is enriched for actives.

Experiment: A quantitative high throughput screen for small molecules that induce DNA re-replication in MCF 10a normal breast cells. Also: nearly all actives have a fitted effect of over 50% in size. As to activity, positive = re-replication: % of control where 0% means no effect.
Details: MCF 10A DNA re-replication, Hoechst nuclear intensity, 48 h; series mostly up to 46.1 µM; activity, positive = re-replication: at the top concentration
Potency is read from the fitted curve at half-maximal effect.

| SMILES | activity, positive = re-replication | Potency |
| --- | --- | --- |
| CSc1c(SCc2ccccc2)cnn(Cc2ccccc2)c1=O |  | 18.4 µM (active) |
| CCOC(=O)CSc1ncc(-c2cccc(Cl)c2)cn1 | -0.286% (inactive) |  |
| COc1ccc2c(c1)c(=Cc1ccc(N(C)C)cc1)c1cc(-c3ccccc3)[n+](C)n12 | -16.6% (inactive) |  |
| C=CCn1c(=O)n(C)c2c(=O)n(C)c(=O)n(C)c21 | -42.5% (inactive) |  |
| CCCc1cc(=O)[nH]c(SCC(=O)Nc2ccc(S(=O)(=O)N3CCCC3)cc2)n1 | 6.91% (inactive) |  |
| Nc1ccc2c(c1)C(=Cc1cccnc1)c1ccccc1-2 | 7.21% (inactive) |  |
| Cc1cc(NCc2ccco2)n2c(nc3ccccc32)c1C#N |  | 16.4 µM (active) |
| O=C(Cc1cccc2ccccc12)Nc1ccc2oc(-c3ccccc3)nc2c1 | 15.5% (inactive) |  |
| Cc1ccc(S(=O)(=O)N2CCN(C(=O)COC(=O)CNC(=O)c3ccc(C(C)(C)C)cc3)CC2)c(C)c1 | -2.41% (inactive) |  |
| NC1=NOC(=O)C1C1CCCCC1 (stereo not drawn) | 6.94% (inactive) |  |
| COC(=O)[C@]1(C)N[C@H](CN(C)C(=O)c2ccc(C(C)(C)C)cc2)[C@@H]2C(=O)N(C)C(=O)[C@@H]21 | 21% (inactive) |  |
| COC(=O)C1CC2=C(CC(C)(C)CC2=O)N(c2ccccc2)C1=O (stereo not drawn) | 11.7% (inactive) |  |
| CCn1c(/C=C/c2ccc([N+](=O)[O-])o2)nc2ccccc2c1=O |  | 20.6 µM (active) |
| CCCSc1nc(NCc2ccco2)c2c3c(sc2n1)COC(C)(CC)C3 (stereo not drawn) |  | 23.1 µM (active) |
| CC1(C)CC(=O)C=C(c2cccc3c2Oc2ccccc2S3)C1 | 20.6% (inactive) |  |
| O=C1NN(c2ccccc2)C(=O)/C1=C/c1ccc(-c2cccc(C(=O)O)c2)o1 | 10.3% (inactive) |  |
| Cc1cccc(NS(=O)(=O)c2ccc(C)c(C(=O)NCc3cccnc3)c2)c1 | 6.28% (inactive) |  |
| CCOc1cc(C=NNC(=O)CCCC(=O)NN=Cc2ccc(O)c(OCC)c2)ccc1O | -6.13% (inactive) |  |
| Cc1c(/C=N/N2C(=O)C3C4C=CC(C4)C3C2=O)c2ccccc2n1C (stereo not drawn) | 15.9% (inactive) |  |
| O=C(N[C@H]1C/C=C\C(c2cccc(F)c2)N(Cc2ccccc2)C(=O)C1)OCC1c2ccccc2-c2ccccc21 (stereo partly drawn) | 24.7% (inactive) |  |
| O=C(CSc1nc2ccccc2[nH]1)Nc1nc(-c2ccccc2)c(-c2ccccc2)o1 | 0.359% (inactive) |  |
| COc1ccccc1C(=O)c1ccccc1C(=O)c1ccccc1 | 14.2% (inactive) |  |
| CCOC(=O)CC(=O)CSc1nc(-c2ccccc2)cc(-c2ccc(Cl)cc2)c1C#N |  | 11.6 µM (active) |
| CCN(CC)c1ccc(/C=N/Nc2nc(C)cc(=O)[nH]2)cc1 | 8.42% (inactive) |  |
| Cc1cc(C(=O)COc2ccc(Br)cc2F)c(C)n1C1CC1 | -1.62% (inactive) |  |
| CCOc1ccc(NC(=O)CN(C)C(=O)c2cccc(S(=O)(=O)N3CCCC3)c2)cc1OCC | -0.541% (inactive) |  |

| SMILES | activity, positive = re-replication | Potency |
| --- | --- | --- |
| COc1ccccc1NC(=O)CSc1nc2sc3c(c2c(=O)n1-c1ccccc1)CCN(C)C3 | 0.14% (inactive) |  |
| COc1ccc(C(=O)NN(C)c2nc(-c3ccccc3)cc(C)c2S(C)(=O)=O)cc1 | 13.4% (inactive) |  |
| Cc1ccc(NC(=O)N2CCC(c3nc4c(nnn4Cc4c(F)cccc4Cl)c(=O)[nH]3)CC2)cc1 | -3.7% (inactive) |  |
| Cc1ccc(NC(=O)C(c2ccccc2)N2CCN(C(=O)c3ccco3)CC2)cc1 (stereo not drawn) | -11.4% (inactive) |  |
| CC(=O)Nc1ccc(NC(=O)c2sc3nc4c(c(-c5ccc(C)cc5)c3c2N)CCC4)cc1 |  | 5.8 µM (active) |
| Cn1c(N)cc(=O)n(C)c1=S | 0.759% (inactive) |  |
| COc1ccc(CNC(=O)Cc2ccc(-c3ccccc3)cc2)cc1OC |  | 11.6 µM (active) |
| COc1ccc(S(=O)(=O)N2CCN(C(C)C(=O)Nc3ccc(C(C)C)cc3)CC2)cc1 (stereo not drawn) | 6.39% (inactive) |  |
| O=C(CCl)NNc1nc(-c2ccccc2)c2cc(Cl)ccc2n1 | 13.2% (inactive) |  |
| Cc1ccc(C(=O)Nc2ccc3c(c2)OCCO3)cc1S(=O)(=O)N1CCOCC1 | 8.12% (inactive) |  |
| Cc1[nH][nH]c(=O)c1N=Nc1ccccc1 | 1.74% (inactive) |  |
| CC(C)N(C(=O)c1ccc(-c2ccccc2F)cc1)C(C)C | -4.52% (inactive) |  |
| COc1ccc(Cl)cc1NC(=O)CCN1CCOCC1 | -2.83% (inactive) |  |
| COc1cc(C(=O)NCC(=O)N2CC=C(c3ccccc3)CC2)cc(OC)c1OC | 7.06% (inactive) |  |
| CCOCCCNC(=O)c1cc2c(=O)n3ccccc3nc2s1 | 0.195% (inactive) |  |
| C=CCNC(=O)c1cc2nc(C3CC3)cc(C(F)F)n2n1 | -0.764% (inactive) |  |
| Cc1ccc(OCc2nc(C#N)c(N3CCCC3)o2)cc1 | 1.2% (inactive) |  |
| COc1cc(NS(=O)(=O)c2ccc(N/C=C(\C=O)c3nc4cc(Cl)ccc4o3)cc2)nc(OC)n1 |  | 20.6 µM (active) |
| O=C(Nc1ccn(CCCNCc2ccc3[nH]ccc3c2)c(=O)n1)OCc1ccccc1 | -1.3% (inactive) |  |
| COC(=O)c1cc(NC(=O)Cc2ccccc2[N+](=O)[O-])ccc1Cl | -3.8% (inactive) |  |
| N#CC1(Nc2ccc(-c3ccc(Cl)cc3)cc2)CCCC1 | -2.31% (inactive) |  |
| c1ccc2cc3c(NCCN4CCOCC4)ccnc3cc2c1 |  | 4.61 µM (active) |
| CCOC(=O)C1=C(c2ccc(OC)cc2)C(=O)c2ccccc2C1=O |  | 2.91 µM (active) |
| O=C(O)/C=C/c1ccc2c(c1)OCCO2 | 13.8% (inactive) |  |
| Cn1c(SCC(=O)Nc2ccc(N3CCOCC3)cc2)nnc1C(F)(F)F | 0.0691% (inactive) |  |
| COC(=O)c1c(NC(=O)CCCC(=O)O)sc2c1CCCCC2 | -2.78% (inactive) |  |

| SMILES | activity, positive = re-replication | Potency |
| --- | --- | --- |
| CCN(CC)S(=O)(=O)c1ccc(OC)c(NC(=O)CCc2c(C)noc2C)c1 | -0.0933% (inactive) |  |
| N#Cc1cccc(NC(=O)C2CCCN(C(=O)c3ccc(Cl)cc3)C2)c1 (stereo not drawn) | -3.89% (inactive) |  |
| CCN(CC)c1ccc(NC(=O)c2ccc(Cl)nc2)cc1 |  | 5.8 µM (active) |
| O=C(O)c1ccccc1/C=N/Nc1ccc(S(=O)(=O)Nc2ccc(Cl)cc2)cc1[N+](=O)[O-] | 27.4% (inactive) |  |
| Cc1ccc(C(CC(=O)O)NC(=O)c2ccc(S(=O)(=O)N3CCCC3)cc2)cc1 (stereo not drawn) | -3.45% (inactive) |  |
| O=C(COc1cccc(-n2cnnn2)c1)NCCC1=CCCCC1 | 8.98% (inactive) |  |
| O=C(NOCc1ccccc1)c1cccc([N+](=O)[O-])c1 | 1.13% (inactive) |  |
| Cc1ccc(CN2C(=O)N/C(=C/c3cc(C)n(-c4ccccn4)c3C)C2=O)cc1 | 3.85% (inactive) |  |
| O=C(COC(=O)COc1ccccc1F)Nc1cccc(S(=O)(=O)N2CCCCC2)c1 | -4.89% (inactive) |  |
| CCNc1nc(-c2cc3ccccc3o2)cs1 | 12.7% (inactive) |  |
| O=C(CN1C(=O)COc2ccccc21)NCCN1CCc2ccccc2C1 | 1.31% (inactive) |  |
| CCCCNCCS(=O)(=O)NCc1ccccc1 | 6.56% (inactive) |  |
| OCc1ccc(OCCCOc2cccc3cccnc23)cc1 | -8.56% (inactive) |  |
| C=CC[C@@H](CC(=O)N[C@@H](CO)Cc1ccccc1)C(=O)N[C@H](COC(=O)[C@H](CC=C)CC(=O)OC(C)(C)C)Cc1ccccc1 | -10.2% (inactive) |  |
| COc1ccc(S(=O)(=O)N2C[C@H]3CON(C)[C@H]3C[C@H]2c2cccc(Br)c2)cc1 | -1.8% (inactive) |  |
| O=c1ccc(S(=O)(=O)N2CCCC2)cn1Cc1nc(-c2ccccc2)no1 | 6.01% (inactive) |  |
| COC(=O)c1ccc2c(=O)n(CC3CCCO3)c(=S)[nH]c2c1 (stereo not drawn) |  | 23.1 µM (active) |
| O=c1c2ccccc2[nH]c(=S)n1CCN1CCC(=C(c2ccc(F)cc2)c2ccc(F)cc2)CC1 |  | 18.4 µM (active) |
| O=C(Nc1ccc2ccccc2c1[N+](=O)[O-])c1ccccc1 | 14.6% (inactive) |  |
| COc1ccc(CNC(=O)c2ccc(NS(=O)(=O)c3ccc4[nH]c(=O)[nH]c4c3)cc2)cc1OC | -5.27% (inactive) |  |
| Cc1noc(C)c1NC(=O)Nc1cccc2c1O[C@H](CN(C)S(=O)(=O)c1c(C)noc1C)[C@@H](C)CN([C@H](C)CO)C2=O | 1.25% (inactive) |  |
| Cc1ccc(NC(=O)C(C)OC(=O)C2CC3CCCC(C2)C3=O)cc1S(=O)(=O)N1CCOCC1 (stereo not drawn) | 4.48% (inactive) |  |
| CCSc1nsc(NC(=O)Nc2cccc(C(C)=O)c2)n1 |  | 16.4 µM (active) |
| COc1ccccc1CNC(=O)c1ccc(Cl)c(S(=O)(=O)N2CCCC2)c1 | 14.6% (inactive) |  |
| COC(=O)C1=C(C)OC(N)=C(C#N)C1c1cc(OC)ccc1OC (stereo not drawn) | -1.47% (inactive) |  |
| Cc1cccc(NC(=O)CSc2nnc(-c3ccco3)o2)c1 | 13.8% (inactive) |  |

| SMILES | activity, positive = re-replication | Potency |
| --- | --- | --- |
| Cc1ccc(NNC(=O)c2c(F)cccc2Cl)cc1Cl | 0% (inactive) |  |
| COc1cccc(CC(=NO)c2cccc(OC)c2)c1 | 2.69% (inactive) |  |
| COc1cc(/C=C/C(=O)OCC(=O)NCCCc2ccccc2)ccc1O | 6.85% (inactive) |  |
| Cn1cc(CCC(=O)NCc2ccc3c(c2)OCO3)c2ccccc21 | -6.37% (inactive) |  |
| Cc1nnc(NC(=O)c2ccc3nccnc3c2)s1 | -2.69% (inactive) |  |
| O=S(=O)(c1cccs1)N1CCN(CCOc2ccccc2)CC1 | 0.979% (inactive) |  |
| C=CCSc1nsc(NC(=O)Nc2cccc(C(C)=O)c2)n1 | 4.65% (inactive) |  |
| CCc1c(C)sc(NC(=O)/C=C/c2ccc3c(c2)OCO3)c1C(=O)OC |  | 5.8 µM (active) |
| CC(=O)c1sc(NC(=O)CCCOc2ccccc2C)nc1C | -8.51% (inactive) |  |
| Cc1cccn2c(=O)c3cc(C#N)c(=O)n(CCCN4CCOCC4)c3nc12 |  | 18.4 µM (active) |
| COc1ccc2oc(N)nc2c1 | 0.24% (inactive) |  |
| O=C(c1snnc1-c1ccccc1)N1CCOCC1 |  | 0.651 µM (active) |
| Cc1cc(NC(=O)c2cc3ccccc3o2)no1 | 1.92% (inactive) |  |
| Cc1ccc(C(=O)OCC(=O)NCc2cc(C)c(O)c(C)c2)cc1S(=O)(=O)N1CCCCC1 | -4.83% (inactive) |  |
| CCN(c1ccccc1)S(=O)(=O)c1ccc(C(=O)Nc2ccccc2OC)cc1 | -9.03% (inactive) |  |
| CC(NC(=O)COC(=O)CCC(=O)c1ccc(Cl)cc1)c1ccccc1 (stereo not drawn) | 0.61% (inactive) |  |
| CCC(=O)Nc1ccc(S(=O)(=O)NCC2CCCO2)cc1 (stereo not drawn) | 6.52% (inactive) |  |
| O=C1CN(C(=O)COC(=O)/C=C/c2ccc(F)cc2)c2ccccc2N1 | -0.315% (inactive) |  |
| COC(=O)CCCCCN1C(=O)NC(c2ccc(-c3ccccc3)cc2)C(C(=O)OCc2ccccc2)=C1C (stereo not drawn) |  | 3.26 µM (active) |
| COc1ccccc1C1C2=C(COC2=O)Nc2cc3c(cc21)OCO3 (stereo not drawn) | -4.62% (inactive) |  |
| C/C(=N\NC(=S)Nc1ccc(C)cc1)c1cc2ccccc2o1 |  | 13 µM (active) |
| O=C(Nc1ccccc1)c1nnsc1S(=O)(=O)c1ccc(Cl)cc1 |  | 13 µM (active) |
| Cc1ccc(F)cc1NC(=O)CSCc1c(C)noc1C | 9.05% (inactive) |  |
| C=CCNc1nc(N)c(C(=C(C#N)C#N)c2ccccc2)s1 |  | 16.4 µM (active) |
| CC(=O)c1ccc(S(=O)(=O)NCCC(=O)N2CCN(c3ccccn3)CC2)cc1 | -6.67% (inactive) |  |
